Calls of active or inactive are those of the source. How the source made its calls: active means hit-call score of the fitted dose curve at least 0.9, where 1 is the maximum; inactive means score below 0.9.
Key:
Details in all cases: mRNA level, 48 h; actives raise or lower the signal
[1] = read-out: Tumor necrosis factor receptor superfamily member 6 (Homo sapiens) (UniProt P25445); assay: LTEA_HepaRG_FAS: Life Technologies and Expression Analysis (LTEA) Assay for Fas cell surface death receptor (FAS) using HepaRG (AID 2283447)
Outline: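 Differentiated HepaRG cells in serum-free induction medium were exposed 48 h to 8 half-log concentrations up to 100 uM in 0.5% DMSO, in duplicate. FAS mRNA was measured by qRT-PCR normalised to ACTB, GAPDH and POLR2A; bidirectional fit versus DMSO.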

[2] = read-out: Fatty acid synthase (Homo sapiens) (UniProt P49327); assay: LTEA_HepaRG_FASN: Life Technologies and Expression Analysis (LTEA) Assay for Fatty Acid Synthase (FASN) using HepaRG (AID 2283448);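 on AC50: differentiated human HepaRG liver cells in serum-free induction medium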
Outline: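 In human HepaRG cultures, 48 h chemical exposure (up to 100 uM, 0.5% DMSO) preceded TaqMan qRT-PCR of FASN.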

[3] = read-out: Cyclin D2 (CCND2), CCND2 (gene 894); assay: LTEA_HepaRG_CCND2: Life Technologies and Expression Analysis (LTEA) Assay for Cyclin D2 (CCND2) using HepaRG (AID 2283449);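 further: CCND2 transcript measured by TaqMan qRT-PCR and normalised to three housekeeping genes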
Outline: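 HepaRG, 48 h dosing, 8-pt half-log curve from 100 uM, 0.5% DMSO; duplicate wells. Readout: CCND2 transcript by microfluidic qRT-PCR, housekeeping-normalised; bidirectional fit vs DMSO baseline.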

[4] = read-out: Cyclin Dependent Kinase Inhibitor 1A (CDKN1A), CDKN1A (gene 1026); assay: LTEA_HepaRG_CDKN1A: Life Technologies and Expression Analysis (LTEA) Assay for Cyclin Dependent Kinase Inhibitor 1A (CDKN1A) using HepaRG (AID 2283450)
Outline: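 HepaRG, 48 h dosing, 8-pt half-log series from 100 uM top, 0.5% DMSO vehicle, duplicates. Readout: TaqMan qRT-PCR of CDKN1A transcript, housekeeping-normalized (ACTB, GAPDH, POLR2A). Up/down curve fit relative to DMSO.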

[5] = read-out: Cyclin D1 (CCND1), CCND1 (gene 595); assay: LTEA_HepaRG_CCND1: Life Technologies and Expression Analysis (LTEA) Assay for Cyclin D1 (CCND1) using HepaRG (AID 2283451);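 on AC50: differentiated human HepaRG liver cells in serum-free induction medium; TaqMan qRT-PCR transcript level normalised to ACTB GAPDH and POLR2A housekeeping genes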
Outline: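 qRT-PCR (Fluidigm 96.96 array) read-out of transcript level, housekeeping-normalized (ACTB/GAPDH/POLR2A). HepaRG cells, 48 h chemical exposure, 8-point half-log series from 100 uM, 0.5% DMSO vehicle; gain or loss relative to DMSO baseline.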

[6] = read-out: catalase (CAT), CAT (gene 847); assay: LTEA_HepaRG_CAT: Life Technologies and Expression Analysis (LTEA) Assay for catalase (CAT) using HepaRG (AID 2283452)
Outline: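 HepaRG cells in serum-free induction medium, 0.5% DMSO vehicle, exposed 48 h in duplicate over 8 half-log concentrations from 100 uM. CAT mRNA measured by qRT-PCR, normalized to ACTB, GAPDH, POLR2A; bidirectional fit versus DMSO.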

[7] = read-out: flavin-containing dimethylaniline monooxygenases 3 (FMO3), FMO3 (gene 2328); assay: LTEA_HepaRG_FMO3: Life Technologies and Expression Analysis (LTEA) Assay for flavin-containing dimethylaniline monooxygenases 3 (FMO3) using HepaRG (AID 2283453);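 on AC50: differentiated human HepaRG liver cells in serum-free induction medium; FMO3 transcript by TaqMan qRT-PCR normalized to ACTB GAPDH and POLR2A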
Outline: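 Eight-point concentration-response in serum-free HepaRG cultures (top 100 uM, 0.5% DMSO, 48 h). Read-out: FMO3 mRNA level normalized to three endogenous control genes, fitted bidirectionally versus vehicle.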

[8] = read-out: Cytochrome P450 (CYP1A1), CYP1A1 (gene 1543); assay: LTEA_HepaRG_CYP1A1: Life Technologies and Expression Analysis (LTEA) Assay for Cytochrome P450 (CYP1A1) using HepaRG (AID 2283454)
Outline: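 qRT-PCR read-out: CYP1A1 transcript normalized to three housekeeping genes, fitted bidirectionally against 0.5% DMSO vehicle baseline. Human HepaRG cells, 48 h chemical exposure, 8-point half-log series topping at 100 uM.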

[9] = read-out: Forkhead box O1 (FOXO1), FOXO1 (gene 2308); assay: LTEA_HepaRG_FOXO1: Life Technologies and Expression Analysis (LTEA) Assay for Forkhead box O1 (FOXO1) using HepaRG (AID 2283456)
Outline: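 HepaRG, 48 h exposure, 8-pt half-log series from 100 uM in 0.5% DMSO, duplicates; Fluidigm qRT-PCR mRNA, housekeeping-normalised; bidirectional fit vs DMSO baseline.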

[10] = read-out: CFLAR gene, CFLAR (gene 8837); assay: LTEA_HepaRG_CFLAR: Life Technologies and Expression Analysis (LTEA) Assay for CFLAR gene using HepaRG (AID 2283455)
Outline: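 qRT-PCR read-out (Fluidigm/TaqMan) of CFLAR mRNA, normalized to three housekeeping genes, in differentiated human HepaRG cells after 48 h chemical exposure; 8-point half-log series from 100 uM in 0.5% DMSO; bidirectional curve fitting versus DMSO.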

Measured: AC50

Sequence of Fatty acid synthase (Homo sapiens) (P49327 whole entry, looked up): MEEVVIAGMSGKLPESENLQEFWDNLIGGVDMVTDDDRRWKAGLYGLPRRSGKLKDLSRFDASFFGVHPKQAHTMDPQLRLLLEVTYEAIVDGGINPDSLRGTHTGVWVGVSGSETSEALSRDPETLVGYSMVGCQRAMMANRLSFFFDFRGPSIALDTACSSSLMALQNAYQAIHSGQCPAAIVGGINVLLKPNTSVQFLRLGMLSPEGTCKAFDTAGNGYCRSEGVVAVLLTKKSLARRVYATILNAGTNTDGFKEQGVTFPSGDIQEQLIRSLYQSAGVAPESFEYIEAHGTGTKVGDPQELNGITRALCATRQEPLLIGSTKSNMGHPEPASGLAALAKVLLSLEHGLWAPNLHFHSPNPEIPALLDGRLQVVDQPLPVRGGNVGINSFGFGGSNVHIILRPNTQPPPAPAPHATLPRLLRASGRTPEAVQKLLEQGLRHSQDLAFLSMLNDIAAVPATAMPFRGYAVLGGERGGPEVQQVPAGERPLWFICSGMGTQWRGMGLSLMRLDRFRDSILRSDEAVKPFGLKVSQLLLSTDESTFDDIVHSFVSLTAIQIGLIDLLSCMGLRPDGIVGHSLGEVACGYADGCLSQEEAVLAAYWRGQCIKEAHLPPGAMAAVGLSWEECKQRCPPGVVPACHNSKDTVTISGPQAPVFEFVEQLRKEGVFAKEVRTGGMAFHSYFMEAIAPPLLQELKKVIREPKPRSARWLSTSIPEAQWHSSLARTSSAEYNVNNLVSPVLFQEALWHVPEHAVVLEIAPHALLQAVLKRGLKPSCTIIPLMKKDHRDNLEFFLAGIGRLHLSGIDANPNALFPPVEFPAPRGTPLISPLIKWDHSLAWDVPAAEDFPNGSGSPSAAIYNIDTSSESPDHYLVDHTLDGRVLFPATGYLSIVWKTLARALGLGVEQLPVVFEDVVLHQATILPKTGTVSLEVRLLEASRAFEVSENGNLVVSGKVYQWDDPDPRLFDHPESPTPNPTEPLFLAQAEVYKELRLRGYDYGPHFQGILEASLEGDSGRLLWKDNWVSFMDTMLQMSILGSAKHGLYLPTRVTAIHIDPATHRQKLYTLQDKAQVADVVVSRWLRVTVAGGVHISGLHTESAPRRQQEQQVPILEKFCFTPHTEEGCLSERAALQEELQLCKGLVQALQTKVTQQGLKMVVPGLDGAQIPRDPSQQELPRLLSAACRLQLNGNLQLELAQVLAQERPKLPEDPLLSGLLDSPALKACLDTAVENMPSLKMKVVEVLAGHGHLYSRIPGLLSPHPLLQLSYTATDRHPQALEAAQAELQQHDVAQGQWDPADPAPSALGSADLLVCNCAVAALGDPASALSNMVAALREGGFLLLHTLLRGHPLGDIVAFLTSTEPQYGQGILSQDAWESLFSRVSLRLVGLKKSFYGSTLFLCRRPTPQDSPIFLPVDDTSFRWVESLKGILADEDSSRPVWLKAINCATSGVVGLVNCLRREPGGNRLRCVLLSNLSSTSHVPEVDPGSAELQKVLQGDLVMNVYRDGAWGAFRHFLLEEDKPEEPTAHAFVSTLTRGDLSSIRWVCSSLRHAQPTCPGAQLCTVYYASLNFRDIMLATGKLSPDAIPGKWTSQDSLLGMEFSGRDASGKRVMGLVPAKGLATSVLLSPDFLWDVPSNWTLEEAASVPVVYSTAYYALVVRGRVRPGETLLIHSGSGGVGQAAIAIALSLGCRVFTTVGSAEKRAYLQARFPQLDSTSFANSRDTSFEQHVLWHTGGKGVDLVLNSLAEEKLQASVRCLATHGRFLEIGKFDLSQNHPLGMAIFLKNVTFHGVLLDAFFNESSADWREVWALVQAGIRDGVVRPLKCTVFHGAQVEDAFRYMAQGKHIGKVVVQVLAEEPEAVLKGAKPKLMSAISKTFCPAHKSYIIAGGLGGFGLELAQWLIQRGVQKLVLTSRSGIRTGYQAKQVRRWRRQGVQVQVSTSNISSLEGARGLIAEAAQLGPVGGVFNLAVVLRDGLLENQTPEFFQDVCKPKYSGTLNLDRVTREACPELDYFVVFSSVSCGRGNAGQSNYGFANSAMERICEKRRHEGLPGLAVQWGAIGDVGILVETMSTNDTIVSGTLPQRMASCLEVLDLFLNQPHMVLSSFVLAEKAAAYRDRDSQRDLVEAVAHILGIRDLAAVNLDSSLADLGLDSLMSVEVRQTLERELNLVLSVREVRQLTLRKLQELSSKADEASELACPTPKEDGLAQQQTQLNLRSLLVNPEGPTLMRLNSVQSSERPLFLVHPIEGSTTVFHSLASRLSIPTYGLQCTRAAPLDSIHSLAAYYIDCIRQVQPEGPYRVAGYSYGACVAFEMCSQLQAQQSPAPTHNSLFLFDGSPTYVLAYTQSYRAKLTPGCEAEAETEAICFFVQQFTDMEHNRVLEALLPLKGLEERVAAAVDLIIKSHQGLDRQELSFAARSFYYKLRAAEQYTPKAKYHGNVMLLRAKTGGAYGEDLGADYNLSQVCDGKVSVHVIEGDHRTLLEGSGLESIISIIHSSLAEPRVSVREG

O=C(O)c1cc(N=Nc2ccc(S(=O)(=O)Nc3ccccn3)cc2)ccc1O
active: [8] 35.8 µM
not listed: [10]
inactive: all other assays above

CCOC(=O)CC(CC(=O)OCC)(OC(C)=O)C(=O)OCC
active: [8] 70.5 µM
not listed: [6] | [10]
inactive: all other assays above

Cc1ccc(O)cc1
not listed: [8] | [10]
inactive: all other assays above

C=CC(=C)CCC=C(C)C
active: [8] 35 µM
not listed: [6]
inactive: all other assays above

CC[C@H](C)C(=O)O[C@H]1C[C@@H](C)C=C2C=C[C@H](C)[C@H](CC[C@@H]3C[C@@H](O)CC(=O)O3)[C@H]21
active: [2] 12.1 µM | [8] 24.4 µM
not listed: [6]
inactive: all other assays above

O=C(O)c1cccc(N(Cc2cccnc2)c2ccc(OC(F)F)c(OC(F)F)c2)c1
active: [2] 81.3 µM | [3] 0.00643 µM | [8] 50 µM
not listed: [6] | [10]
inactive: all other assays above

Nc1cccc(N)c1
active: [8] 50 µM
not listed: [6]
inactive: all other assays above

CC(=O)OC[C@H]1O[C@@](COC(C)=O)(O[C@H]2O[C@H](COC(C)=O)[C@@H](OC(C)=O)[C@H](OC(C)=O)[C@H]2OC(C)=O)[C@@H](OC(C)=O)[C@@H]1OC(C)=O
active: [8] 47.5 µM
not listed: [6] | [10]
inactive: all other assays above

CC(C)=CCC/C(C)=C\CO
not listed: [8] | [10]
inactive: all other assays above

O=C(NS(=O)(=O)/C=C/c1ccccc1)c1ccc(F)cc1Cl
active: [8] 50 µM
not listed: [10]
inactive: all other assays above

CCC(C)(C)C(=O)O[C@H]1C[C@@H](C)C=C2C=C[C@H](C)[C@H](CC[C@@H]3C[C@@H](O)CC(=O)O3)[C@H]21
active: [2] 10.9 µM
not listed: [8] | [10]
inactive: all other assays above

O=C1CCCCCN1
not listed: [6]
inactive: all other assays above

Nc1nc2ncc(CNc3ccc(C(=O)N[C@@H](CCC(=O)O)C(=O)O)cc3)nc2c(=O)[nH]1
active: [8] 78.5 µM
not listed: [6]
inactive: all other assays above

CCOC(=O)c1ccc(C2CCC(NC[C@H](O)COc3ccc(O)c(NS(C)(=O)=O)c3)CC2)cc1 (some centres undefined)
active: [8] 73.3 µM
not listed: [10]
inactive: all other assays above

CC1(C)C(=O)N(Br)C(=O)N1Br
active: [8] 36.8 µM
not listed: [6]
inactive: all other assays above

CCn1nc(Cc2ccccc2)cc1C1CCN(C[C@H]2C[C@H](N(C)[C@@H](C(=O)O)C(C)C)C[C@@H]2c2cccc(F)c2)CC1
active: [7] 50 µM | [8] 83.9 µM
not listed: [6]
inactive: all other assays above

CCOC(=O)COc1ccc2c(c1)CC(NCC(O)c1cccc(Cl)c1)CC2 (centres undefined)
not listed: [10]
inactive: all other assays above

C1N2CN3CN1CN(C2)C3
active: [8] 51 µM
not listed: [6] | [10]
inactive: all other assays above

Cc1ccc(S(=O)(=O)O)cc1C
active: [8] 74.3 µM
not listed: [3] | [6]
inactive: all other assays above

COCCOc1cc2cc(C(=O)NC3CCN(C(C)C)CC3)n(CC(=O)Nc3ccc(Cl)cn3)c2cn1
inactive: [1] | [3] | [4] | [9]
active: [2] 32.5 µM | [5] 45 µM | [7] 53.3 µM | [8] 2.09 µM

CC(C)=CCCC(C)CCO (centres undefined)
active: [8] 62.2 µM
not listed: [3] | [6]
inactive: all other assays above

COc1cccc(-c2ccc(/C=C\CN3CCCCCC3)cc2Cl)c1
inactive: [4] | [10]
active: [1] 77.5 µM | [2] 45.2 µM | [5] 72.2 µM | [6] 69.7 µM | [7] 68.8 µM | [8] 45.2 µM | [9] 70.8 µM

CCOCCOCCOCCO
inactive: [2] | [4] | [5] | [7] | [8] | [9]

— PubChem BioAssay (EPA / NIEHS)
